The text below walks through data of PubChem BioAssay (NCI).

About 83,000 compounds went through this panel and 20% of them were active in at least one assay; those are over-represented in the sample as a whole.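 Growth was measured after 48 h exposure to one concentration of compound in 96-well plates. Values under 10 count as active.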 Unmarked numbers belong to inactive results. Activity calls are given as the source filed them.

The first experiment has as its system SK-MEL-2 melanoma. Nature of the experiment: NCI-60 one-dose screen, 48 h (100 = growth as untreated, 0 = no growth, -100 = all killed). The settings on record: 10 µM unless noted.
On to `Nc1nc(-c2cc3c(cc2Cl)NC(=O)/C3=C/c2ccc(Cl)cc2)cs1`, for which the growth was 36.6%.

In the case of `Cc1cccc(Cc2cnc(NC(=O)CCc3ccc(C)o3)s2)c1`, the growth was 30.6%.

For the compound `CC(Cl)(CCl)CS(=O)(=O)c1ccc(Cl)cc1` (stereo unspecified), the growth was 99.1%.

Take `COc1ccc(Cl)cc1NC(=O)c1cc2c([nH]1)-c1nc(NC(=O)C(C)(C)C)sc1CC2`: the growth is 83%.

In the case of `CC(C)(c1ccc(OCC(O)CNCc2ccco2)cc1)c1ccc(OCC(O)CNCc2ccco2)cc1` (stereo unspecified), the growth is 94.4%.

Regarding `O=C1CCC(c2c(O)cc(O)c3c(=O)c(O)c(-c4ccc(O)c(O)c4)oc23)N1` (stereo unspecified), the growth was 98.2%.

Take `COc1ccc(Cn2cc3c(c2-c2cc(OC)c(OC)c(OC)c2)CCc2c(CO)noc2-3)cc1`: the growth is 49.5%.

Take `CC(=O)Cc1cccnc1`: the growth was 116%.

Regarding `CC(/C=C/C=C(\C)[C@H](O)[C@H](C)C(=O)O[C@H]1C[C@H](C)C=C2C=C[C@@]3(C)O[C@@H](O)CC(=O)[C@]3(C)[C@H]21)=C\C=C\C(=O)O`, the growth was -46.9% (active).

As to `Nc1nc(-c2cc3c(cc2Cl)NC(=O)/C3=C/c2ccccc2)cs1`, the growth is 71.3%.

As to `C=CC(=O)NC(=O)Nc1ccccc1Cl`, the growth is 86%.

For `CCOC(=O)c1noc2c1CCc1c-2cn(Cc2ccc(OC)cc2)c1-c1cc(OC)c(OC)c(OC)c1`, the growth is 35.4%.

As to `C=C1C(=O)O[C@H]2[C@H]1CC/C(COC(=O)OC/C1=C/CC[C@@]3(C)O[C@H]3[C@H]3OC(=O)[C@@H](CN(C)C)[C@@H]3CC1)=C\CC[C@@]1(C)O[C@@H]21`, the growth was 27.4%.

Regarding `CC1CCC(C(C)C)C(NN)C1` (stereo unspecified), the growth was 101%.

In the case of `Cc1cc(SCc2ccc(Cl)cc2Cl)nc(SCc2ccc(Cl)cc2Cl)n1`, the growth was 103%.

As to `CCCC(C)(C)COC(=O)c1cccc(N)c1`, the growth is 88%.

For the compound `O=C1C(Cl)=C(Nc2cccc3cc4ccccc4nc23)C(=O)c2ccccc21`, the growth is 44.2%.

For the compound `CN(C)CCCOc1c(Br)cc(/C=C/C(=O)N(C)CCc2cc(Br)c(OCCCN(C)C)c(Br)c2)cc1Br`, the growth was 89.3%.

Consider `Nc1nccc(=S)[nH]1`, for which the growth is 97.7%.

Regarding `C=C1C(=O)O[C@H]2[C@H]1CC/C(COC(=O)CCCC(=O)OC/C1=C/CC[C@@]3(C)O[C@H]3[C@H]3OC(=O)C(=C)[C@@H]3CC1)=C\CC[C@@]1(C)O[C@@H]21`, the growth is 19.5%.

As for `O=C(NNC(=O)c1ccc([N+](=O)[O-])cc1)c1ccc([N+](=O)[O-])cc1`, the growth was 107%.

For the compound `COc1cc(C(=O)NNC(=O)c2ccccc2C(=O)O)cc(OC)c1OC`, the growth is 49.3%.

Take `O=S(c1ccccc1)c1ccc2nnnn2n1` (stereo unspecified): the growth is 98.9%.

In the case of `Cc1ncc(CO)c(C(=O)O)c1O`, the growth was 89.7%.

Consider `CCOC(=O)c1noc2c1CCc1cn(Cc3cc(OC)cc(OC)c3)cc1-2`, for which the growth is 92.1%.

For `CCCCCC/C=N/Nc1ccc([N+](=O)[O-])cn1`, the growth was 89.6%.

For `CC[C@@]1(O)C(=O)OCc2c1cc1n(c2=O)Cc2c-1nc1ccccc1c2/C=N/OC(C)(C)C`, the growth is -17.8% (active).

In the case of `CC(=O)Oc1ccc(C(OC(C)=O)OC(C)=O)cc1`, the growth is 104%.

For `C=C1C(=O)O[C@H]2[C@H]1CC/C(COC(=O)n1ccnc1C)=C\CC[C@@]1(C)O[C@@H]21`, the growth is 86.8%.

Turning to `C=C1C(=O)O[C@H]2[C@H]1CC/C(C(=O)NCCOCCOCC(=O)Nc1ccc(OC)c(C(N)=O)c1O)=C\CC[C@@]1(C)O[C@@H]21`, the growth is 82.1%.

Regarding `Cc1cc(C)c(O)c(C(=O)CC(Br)C(=O)O)c1` (stereo unspecified), the growth is 89.5%.

For `COc1ccc(-c2ccc(NC(=O)Nc3cccc(C(F)(F)F)c3)c(C)n2)cc1`, the growth was 75.9%.

`COc1ccc(Cn2cc(COc3ccc4c5ccnc(C)c5n(CCCc5ccccc5)c4c3)nn2)cc1`: the growth is 64.4%.

Take `O=S(=O)(O)c1ccc(F)cc1`: the growth was 93.6%.

Consider `Cc1nccc2c3ccc(OCc4cn(Cc5ccc(Br)cc5)nn4)cc3n(CCCc3ccccc3)c12`, for which the growth is 80.7%.

In the case of `Cl[C@@H]1CCO[C@H](c2cc3ccccc3c3ccccc23)C1`, the growth is 101%.

As for `Nc1ncnc2c1c(C(F)(F)F)cn2[C@@H]1O[C@H](CO)[C@@H](O)[C@H]1O`, the growth was -42.6% (active).

Take `C#C[C@@]1(O)[C@@H](CO)O[C@@H](n2cc(Br)c3c(Cl)ccnc32)[C@@H]1O`: the growth is 68.7%.

The test system of the next experiment is EKVX NSCLC. The description is as above. To be noted: 10 µM unless noted.
For `Nc1nc(-c2cc3c(cc2Cl)NC(=O)/C3=C/c2ccc(Cl)cc2)cs1`, the growth was 35.3%.

Regarding `Cc1cccc(Cc2cnc(NC(=O)CCc3ccc(C)o3)s2)c1`, the growth was 43.8%.

As to `CC(Cl)(CCl)CS(=O)(=O)c1ccc(Cl)cc1` (stereo unspecified), the growth is 103%.

For `COc1ccc(Cl)cc1NC(=O)c1cc2c([nH]1)-c1nc(NC(=O)C(C)(C)C)sc1CC2`, the growth is 50.4%.

Turning to `CC(C)(c1ccc(OCC(O)CNCc2ccco2)cc1)c1ccc(OCC(O)CNCc2ccco2)cc1` (stereo unspecified), the growth was 92.1%.

As for `O=C1CCC(c2c(O)cc(O)c3c(=O)c(O)c(-c4ccc(O)c(O)c4)oc23)N1` (stereo unspecified), the growth was 106%.

Take `COc1ccc(Cn2cc3c(c2-c2cc(OC)c(OC)c(OC)c2)CCc2c(CO)noc2-3)cc1`: the growth was 45.8%.

Take `CC(=O)Cc1cccnc1`: the growth is 105%.

Regarding `CC(/C=C/C=C(\C)[C@H](O)[C@H](C)C(=O)O[C@H]1C[C@H](C)C=C2C=C[C@@]3(C)O[C@@H](O)CC(=O)[C@]3(C)[C@H]21)=C\C=C\C(=O)O`, the growth is -0.933% (active).

`Nc1nc(-c2cc3c(cc2Cl)NC(=O)/C3=C/c2ccccc2)cs1`: the growth was 34.7%.

As to `C=CC(=O)NC(=O)Nc1ccccc1Cl`, the growth was 94.7%.

In the case of `CCOC(=O)c1noc2c1CCc1c-2cn(Cc2ccc(OC)cc2)c1-c1cc(OC)c(OC)c(OC)c1`, the growth was 48.6%.

For the compound `C=C1C(=O)O[C@H]2[C@H]1CC/C(COC(=O)OC/C1=C/CC[C@@]3(C)O[C@H]3[C@H]3OC(=O)[C@@H](CN(C)C)[C@@H]3CC1)=C\CC[C@@]1(C)O[C@@H]21`, the growth is 48.8%.

Consider `CC1CCC(C(C)C)C(NN)C1` (stereo unspecified), for which the growth was 102%.

Consider `Cc1cc(SCc2ccc(Cl)cc2Cl)nc(SCc2ccc(Cl)cc2Cl)n1`, for which the growth is 88.5%.

For `CCCC(C)(C)COC(=O)c1cccc(N)c1`, the growth is 101%.

In the case of `O=C1C(Cl)=C(Nc2cccc3cc4ccccc4nc23)C(=O)c2ccccc21`, the growth is 71.9%.

Consider `CN(C)CCCOc1c(Br)cc(/C=C/C(=O)N(C)CCc2cc(Br)c(OCCCN(C)C)c(Br)c2)cc1Br`, for which the growth was 78.7%.

Take `Nc1nccc(=S)[nH]1`: the growth is 101%.

As to `C=C1C(=O)O[C@H]2[C@H]1CC/C(COC(=O)CCCC(=O)OC/C1=C/CC[C@@]3(C)O[C@H]3[C@H]3OC(=O)C(=C)[C@@H]3CC1)=C\CC[C@@]1(C)O[C@@H]21`, the growth was 51.1%.

In the case of `O=C(NNC(=O)c1ccc([N+](=O)[O-])cc1)c1ccc([N+](=O)[O-])cc1`, the growth is 93.7%.

For `COc1cc(C(=O)NNC(=O)c2ccccc2C(=O)O)cc(OC)c1OC`, the growth is 83.4%.

`O=S(c1ccccc1)c1ccc2nnnn2n1` (stereo unspecified): the growth is 101%.

Consider `Cc1ncc(CO)c(C(=O)O)c1O`, for which the growth was 101%.

In the case of `CCOC(=O)c1noc2c1CCc1cn(Cc3cc(OC)cc(OC)c3)cc1-2`, the growth was 98.1%.

Take `CCCCCC/C=N/Nc1ccc([N+](=O)[O-])cn1`: the growth is 101%.

On to `CC[C@@]1(O)C(=O)OCc2c1cc1n(c2=O)Cc2c-1nc1ccccc1c2/C=N/OC(C)(C)C`, for which the growth was 17%.

As to `CC(=O)Oc1ccc(C(OC(C)=O)OC(C)=O)cc1`, the growth is 94.1%.

As for `C=C1C(=O)O[C@H]2[C@H]1CC/C(COC(=O)n1ccnc1C)=C\CC[C@@]1(C)O[C@@H]21`, the growth was 98.4%.

`C=C1C(=O)O[C@H]2[C@H]1CC/C(C(=O)NCCOCCOCC(=O)Nc1ccc(OC)c(C(N)=O)c1O)=C\CC[C@@]1(C)O[C@@H]21`: the growth is 95.7%.

In the case of `Cc1cc(C)c(O)c(C(=O)CC(Br)C(=O)O)c1` (stereo unspecified), the growth is 99.4%.

Take `COc1ccc(-c2ccc(NC(=O)Nc3cccc(C(F)(F)F)c3)c(C)n2)cc1`: the growth is 41.4%.

Consider `COc1ccc(Cn2cc(COc3ccc4c5ccnc(C)c5n(CCCc5ccccc5)c4c3)nn2)cc1`, for which the growth is 101%.

On to `O=S(=O)(O)c1ccc(F)cc1`, for which the growth is 101%.

Regarding `Cc1nccc2c3ccc(OCc4cn(Cc5ccc(Br)cc5)nn4)cc3n(CCCc3ccccc3)c12`, the growth was 85.5%.

In the case of `Cl[C@@H]1CCO[C@H](c2cc3ccccc3c3ccccc23)C1`, the growth was 90.8%.

For the compound `Nc1ncnc2c1c(C(F)(F)F)cn2[C@@H]1O[C@H](CO)[C@@H](O)[C@H]1O`, the growth is 3.57% (active).

Turning to `C#C[C@@]1(O)[C@@H](CO)O[C@@H](n2cc(Br)c3c(Cl)ccnc32)[C@@H]1O`, the growth is 58.7%.
